In ChEMBL document CHEMBL4513216, “Probing the Open Global Health Chemical Diversity Library for Multistage-Active Starting Points for Next-Generation Antimalarials” (ACS Infect Dis, 2020) one finds INHIBITION data, which are given here for 30 molecules.

In all, about 68,000 compounds went through this assay and about 2,700 (4%) showed an effect of 50% or more. The full list was thinned out, with strong results kept by preference.

The test system of the experiment is Plasmodium berghei. Kind of experiment: Screen against P. berghei liver stage (PbLuc), transformed with Luciferase, at 2uM. Format: functional, HepG2. Particulars: tested at 2 uM.
Consider `COCCN1CCC2(CC1)CC(CC(N)=O)c1ccc(F)cc12` (stereo not given), for which the INHIBITION is listed as 53.06%.
The value for `COc1cc(NCc2ncc[nH]2)ccc1Br` was 44.23%; that for `CCCN(Cc1ccc(C#N)cc1)Cc1nnsc1Cl` was 20.14%.
The value for `CC(C)=CCN1CCN(Cc2nccn2C)[C@H]2CS(=O)(=O)C[C@H]21` was 8.26%.
To `CC=C(C)C(=O)NS(=O)(=O)c1ccc(Cl)cn1` belongs -40.56%; to `CCOC(=O)Cn1nnnc1-c1ccccc1`, 23.9%.
Take `Cc1ccnn1CCCNC(=O)C1CCN(S(C)(=O)=O)CC1`: the INHIBITION is recorded as -11.34%.
To `Cc1nn(C)c(C)c1CC(=O)N1CCCC(n2ccnc2C)C1` (stereo not given) belongs 45.83%.
Take `Cc1noc(OCC(=O)N2CCCCC2C)n1` (stereo not given): the INHIBITION turned out to be 50.32%.
To `CNc1oc(-c2cc(S(=O)(=O)N3CCCCCC3)c(C)o2)nc1C#N` belongs 5.96%; to `Cn1cc(N2C(=O)CC[C@@H]3[C@H]2CCN3Cc2nccs2)cn1`, -20.87%.
The value for `CC(C)N1CCC(N2CCOC3(CCCC3)C2)C1=O` (stereo not given) was -0.75%; that for `O=C(c1cc2cc(I)ccc2[nH]1)N1CCC(Nc2cccnn2)CC1` was 39.72%; that for `c1ccc(-c2nc(CN3CCn4c(nnc4C4CC4)C3)cs2)cc1` was 34.39%.
For the molecule `C1CCC(c2nnc3sc(C4CCCO4)nn23)C1` (stereo not given), the INHIBITION is given as -11.31%.
To `Cc1ccc(OCC2CCCN(Cc3ccc(CO)o3)C2)cc1` (stereo not given) belongs 69.67%; to `CNc1nc(CNC(=O)Nc2cccc(C)c2Cl)cs1`, 15.4%.
The value for `CCc1nc(CN2CCCC(N(C)CCc3cccs3)C2)no1` (stereo not given) was -14.04%; that for `Cc1cc(C)c(OCC(=O)NS(=O)(=O)c2cccnc2)c(C)c1` was -76.17%; that for `O=C(c1ccco1)N1CCC[C@]2(C[C@H](Oc3ncccc3F)CO2)C1` was -9.69%.
To `COc1c(CNC(C)C(=O)NC2CCCC2)c(C)nn1C` (stereo not given) belongs 60.34%; to `OCC1(NCc2cccc(-n3cccn3)c2)CCOCC1`, -2.38%.
In the case of `CN(Cc1ccco1)C(=O)Nc1cc(C(F)(F)F)c[nH]c1=O`, the INHIBITION was 19.35%.
The value for `Cc1ccc(CC(=O)N2CC[C@@H]3CN(CCN(C)C)CCO[C@@H]3C2)cc1` was 50.96%.
To `CCC(C)NC(=O)CS(=O)(=O)Cc1cc(C)ccc1C` (stereo not given) belongs -10.29%; to `CC(=O)Nc1ccc(F)c(S(=O)(=O)NC(C)(C)C)c1`, -1.87%; to `O=C(CCC(F)(F)F)N1CCCC2(CCC(=O)N(CC3CC3)C2)C1` (stereo not given), -6.04%.
To `Cc1noc(C)c1C(=O)NCCN1CCN(S(C)(=O)=O)CC1` belongs -41.64%.
For the molecule `Cc1nc(CNCC2CNc3ccnn3C2)cs1` (stereo not given), the INHIBITION is 0.05%.
The value for `COCCC(=O)N1CC[C@@H]2O[C@@H](C)C[C@H]2C1` was 22.01%.
